Results published in article PMC7862700, “An all-to-all approach to the identification of sequence-specific readers for epigenetic DNA modifications on cytosine”.

Columns and labels:
Test in all cases: DAPPL (digital affinity profiling via proximity ligation, sequencing); 10 mM Tris-HCl pH 7.5, 50 mM NaCl, 1 mM DTT, 4% glycerol, room temperature, 30 min; GST-TFs on glutathione beads, 16-mer random dsDNA library, 0.1% formaldehyde crosslink after washing; high values mean tight binding
Settings in all cases: protein: recombinant; tags: N-terminal GST; dsDNA, one strand shown
[1] = target: T1, ELK1 (Homo sapiens, UniProt P19419 1-428)
T1 sequence: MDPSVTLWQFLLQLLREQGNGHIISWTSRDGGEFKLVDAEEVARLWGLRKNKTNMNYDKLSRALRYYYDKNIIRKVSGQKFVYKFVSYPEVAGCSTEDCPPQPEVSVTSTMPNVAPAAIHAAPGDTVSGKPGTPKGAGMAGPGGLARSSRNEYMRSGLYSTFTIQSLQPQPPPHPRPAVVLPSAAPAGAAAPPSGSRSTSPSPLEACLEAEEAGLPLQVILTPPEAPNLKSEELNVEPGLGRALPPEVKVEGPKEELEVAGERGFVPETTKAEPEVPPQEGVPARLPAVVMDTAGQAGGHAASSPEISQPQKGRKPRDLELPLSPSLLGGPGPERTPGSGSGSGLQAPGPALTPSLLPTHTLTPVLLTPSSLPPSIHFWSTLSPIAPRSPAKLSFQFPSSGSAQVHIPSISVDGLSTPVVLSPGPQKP
Method in brief: (§1)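 Sequencing on an Illumina NextSeq500 followed washing, crosslinking with 0.1% formaldehyde, proximity ligation (BsaI/T4 ligase, 1 h, 37 °C) and PCR amplification of pools that had been incubated for 30 min at room temperature with 200 nmole of a random double-stranded 16-mer DNA library in Tris/NaCl/DTT/glycerol buffer. Each pool held DNA-barcoded human transcription factors, expressed in yeast as GST fusions and captured on glutathione beads, plus a tag-only sample. Binding signal is a hexamer's read frequency for a factor divided by its frequency in the tag-only sample.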

[2] = target: T2, GABPA (Homo sapiens, UniProt Q06546 1-454)
T2 sequence: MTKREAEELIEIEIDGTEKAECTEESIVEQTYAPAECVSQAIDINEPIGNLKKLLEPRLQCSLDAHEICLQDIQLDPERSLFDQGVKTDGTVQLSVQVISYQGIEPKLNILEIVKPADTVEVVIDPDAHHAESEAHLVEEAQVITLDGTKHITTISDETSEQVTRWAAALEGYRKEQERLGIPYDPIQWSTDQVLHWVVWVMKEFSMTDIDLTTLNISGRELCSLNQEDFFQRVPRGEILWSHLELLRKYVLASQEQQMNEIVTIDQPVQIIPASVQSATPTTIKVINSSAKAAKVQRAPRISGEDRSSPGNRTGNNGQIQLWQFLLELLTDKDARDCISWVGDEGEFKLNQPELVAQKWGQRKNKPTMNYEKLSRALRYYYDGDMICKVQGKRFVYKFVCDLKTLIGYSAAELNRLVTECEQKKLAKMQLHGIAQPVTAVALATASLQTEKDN
Method in brief: as §1

[3] = target: ELF1 (Homo sapiens, UniProt P32519 1-619)
Sequence of ELF1 (P32519 whole entry): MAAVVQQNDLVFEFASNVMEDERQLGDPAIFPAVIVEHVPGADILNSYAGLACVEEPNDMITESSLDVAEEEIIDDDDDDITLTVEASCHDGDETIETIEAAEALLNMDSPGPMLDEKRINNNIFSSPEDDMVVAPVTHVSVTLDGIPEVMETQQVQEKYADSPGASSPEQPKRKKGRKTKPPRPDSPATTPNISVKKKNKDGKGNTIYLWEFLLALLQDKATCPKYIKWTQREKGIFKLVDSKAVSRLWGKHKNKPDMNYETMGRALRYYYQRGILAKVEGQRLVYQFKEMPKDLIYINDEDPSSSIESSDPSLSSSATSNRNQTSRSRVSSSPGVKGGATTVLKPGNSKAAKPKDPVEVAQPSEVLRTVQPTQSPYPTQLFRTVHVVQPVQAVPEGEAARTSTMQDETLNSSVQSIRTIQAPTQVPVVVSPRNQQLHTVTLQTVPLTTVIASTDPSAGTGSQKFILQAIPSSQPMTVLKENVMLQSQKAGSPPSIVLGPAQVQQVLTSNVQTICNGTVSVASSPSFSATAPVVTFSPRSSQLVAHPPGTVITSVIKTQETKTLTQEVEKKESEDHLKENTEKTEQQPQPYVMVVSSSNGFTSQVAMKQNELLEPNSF
Method in brief: as §1

[4] = target: SPIB (Homo sapiens, UniProt Q01892 1-262)
Sequence of SPIB (Q01892 whole entry): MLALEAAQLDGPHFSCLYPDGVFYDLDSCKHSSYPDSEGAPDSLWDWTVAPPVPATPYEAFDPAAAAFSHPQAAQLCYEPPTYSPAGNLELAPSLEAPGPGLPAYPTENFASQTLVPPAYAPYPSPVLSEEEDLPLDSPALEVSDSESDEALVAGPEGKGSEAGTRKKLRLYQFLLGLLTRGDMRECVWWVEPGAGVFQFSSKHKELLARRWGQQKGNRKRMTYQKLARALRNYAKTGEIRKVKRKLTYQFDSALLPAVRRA
Method in brief: as §1

[5] = target: T3, FEV (Homo sapiens, UniProt Q99581 1-238)
T3 sequence: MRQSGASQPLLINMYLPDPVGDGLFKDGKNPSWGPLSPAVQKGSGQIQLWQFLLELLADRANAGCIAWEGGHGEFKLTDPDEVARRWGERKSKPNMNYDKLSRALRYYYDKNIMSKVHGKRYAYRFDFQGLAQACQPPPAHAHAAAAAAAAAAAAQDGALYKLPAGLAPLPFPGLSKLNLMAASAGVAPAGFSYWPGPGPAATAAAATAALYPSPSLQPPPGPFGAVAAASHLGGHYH
Method in brief: as §1

[6] = target: ETV5 (Homo sapiens, UniProt P41161 1-510)
Sequence of ETV5 (P41161 whole entry): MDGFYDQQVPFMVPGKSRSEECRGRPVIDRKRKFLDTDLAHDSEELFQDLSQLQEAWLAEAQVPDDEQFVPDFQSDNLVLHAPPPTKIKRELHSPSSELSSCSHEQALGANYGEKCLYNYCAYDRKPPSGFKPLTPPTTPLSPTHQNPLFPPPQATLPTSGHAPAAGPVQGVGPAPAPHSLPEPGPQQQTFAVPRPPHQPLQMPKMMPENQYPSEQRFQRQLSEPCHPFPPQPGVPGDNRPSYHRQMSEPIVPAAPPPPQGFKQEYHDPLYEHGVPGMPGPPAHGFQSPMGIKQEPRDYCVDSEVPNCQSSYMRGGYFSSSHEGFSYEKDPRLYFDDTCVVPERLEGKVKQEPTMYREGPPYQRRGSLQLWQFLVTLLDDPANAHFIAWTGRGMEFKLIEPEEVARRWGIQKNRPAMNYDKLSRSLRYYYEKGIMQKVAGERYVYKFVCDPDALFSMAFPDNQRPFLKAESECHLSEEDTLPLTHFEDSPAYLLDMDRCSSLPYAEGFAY
Method in brief: as §1

[7] = target: ELF4 (Homo sapiens, UniProt Q99607 1-663)
Sequence of ELF4 (Q99607 whole entry): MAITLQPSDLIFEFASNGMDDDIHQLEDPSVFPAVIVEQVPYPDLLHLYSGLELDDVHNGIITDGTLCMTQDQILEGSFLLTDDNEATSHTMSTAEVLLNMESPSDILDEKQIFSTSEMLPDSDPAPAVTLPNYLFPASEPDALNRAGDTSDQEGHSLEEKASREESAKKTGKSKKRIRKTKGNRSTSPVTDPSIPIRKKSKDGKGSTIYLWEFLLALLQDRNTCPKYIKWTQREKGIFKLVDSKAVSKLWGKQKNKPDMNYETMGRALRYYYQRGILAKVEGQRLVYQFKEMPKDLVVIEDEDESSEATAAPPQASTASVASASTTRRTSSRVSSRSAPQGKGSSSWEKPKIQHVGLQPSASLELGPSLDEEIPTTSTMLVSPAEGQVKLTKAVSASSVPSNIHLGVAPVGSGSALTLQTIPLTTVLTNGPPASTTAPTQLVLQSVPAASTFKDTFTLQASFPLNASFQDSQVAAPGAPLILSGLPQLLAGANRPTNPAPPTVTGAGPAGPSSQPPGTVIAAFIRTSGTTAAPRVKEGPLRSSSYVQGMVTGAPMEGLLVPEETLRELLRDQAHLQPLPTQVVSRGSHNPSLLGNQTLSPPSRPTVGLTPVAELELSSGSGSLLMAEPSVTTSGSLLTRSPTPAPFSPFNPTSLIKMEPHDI
Method in brief: as §1

[8] = target: ETV1 (Homo sapiens, UniProt P50549 1-477)
Sequence of ETV1 (P50549 whole entry): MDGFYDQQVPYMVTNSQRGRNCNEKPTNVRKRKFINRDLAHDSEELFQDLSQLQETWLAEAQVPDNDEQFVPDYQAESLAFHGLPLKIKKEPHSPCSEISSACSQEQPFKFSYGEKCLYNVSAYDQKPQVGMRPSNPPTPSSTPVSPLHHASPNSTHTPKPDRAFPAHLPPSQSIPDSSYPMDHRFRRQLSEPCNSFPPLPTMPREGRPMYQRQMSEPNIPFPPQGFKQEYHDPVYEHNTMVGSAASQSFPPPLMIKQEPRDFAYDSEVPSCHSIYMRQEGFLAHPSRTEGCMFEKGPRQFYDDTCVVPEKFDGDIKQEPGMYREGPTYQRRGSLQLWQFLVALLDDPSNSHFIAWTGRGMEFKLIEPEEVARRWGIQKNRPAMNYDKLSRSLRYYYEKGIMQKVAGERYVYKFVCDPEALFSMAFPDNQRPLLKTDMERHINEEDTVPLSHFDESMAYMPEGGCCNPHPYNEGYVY
Method in brief: as §1

[9] = target: T4, ERF (Homo sapiens, UniProt P50548 1-548)
T4 sequence: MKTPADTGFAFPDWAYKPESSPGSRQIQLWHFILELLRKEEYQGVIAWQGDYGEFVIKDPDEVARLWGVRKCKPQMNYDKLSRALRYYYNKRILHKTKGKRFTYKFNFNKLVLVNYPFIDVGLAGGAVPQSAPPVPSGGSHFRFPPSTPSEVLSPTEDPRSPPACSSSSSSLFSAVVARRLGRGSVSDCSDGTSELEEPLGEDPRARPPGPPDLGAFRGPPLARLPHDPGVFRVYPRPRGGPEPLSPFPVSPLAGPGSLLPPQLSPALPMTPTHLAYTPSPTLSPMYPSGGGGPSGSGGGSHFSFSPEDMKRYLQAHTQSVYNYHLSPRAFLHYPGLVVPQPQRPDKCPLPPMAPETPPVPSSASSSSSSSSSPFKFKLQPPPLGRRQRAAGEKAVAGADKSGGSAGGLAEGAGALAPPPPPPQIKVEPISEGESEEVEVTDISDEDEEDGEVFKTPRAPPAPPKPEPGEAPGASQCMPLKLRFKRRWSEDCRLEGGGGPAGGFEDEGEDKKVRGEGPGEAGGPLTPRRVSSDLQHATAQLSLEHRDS
Method in brief: as §1

[10] = target: T5, ETV7 (Homo sapiens, UniProt Q9Y603 1-341)
T5 sequence: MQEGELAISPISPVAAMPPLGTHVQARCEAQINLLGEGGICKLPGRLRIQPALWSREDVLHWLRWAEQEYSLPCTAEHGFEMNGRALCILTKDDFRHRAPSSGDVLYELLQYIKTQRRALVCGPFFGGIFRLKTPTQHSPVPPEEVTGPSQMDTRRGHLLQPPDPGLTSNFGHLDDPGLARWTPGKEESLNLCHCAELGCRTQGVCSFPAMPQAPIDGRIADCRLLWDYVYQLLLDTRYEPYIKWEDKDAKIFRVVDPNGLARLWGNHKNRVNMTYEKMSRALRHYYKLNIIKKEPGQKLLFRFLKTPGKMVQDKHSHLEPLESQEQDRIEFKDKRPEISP
Method in brief: as §1

[11] = target: T6, ETV3 (Homo sapiens, UniProt P41162-2 1-143)
T6 sequence: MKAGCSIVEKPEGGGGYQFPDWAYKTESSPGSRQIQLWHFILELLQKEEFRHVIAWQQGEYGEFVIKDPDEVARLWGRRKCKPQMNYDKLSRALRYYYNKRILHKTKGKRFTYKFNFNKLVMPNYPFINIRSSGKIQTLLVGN
Method in brief: as §1

[12] = target: ETV6 (Homo sapiens, UniProt P41212 1-452)
Sequence of ETV6 (P41212 whole entry): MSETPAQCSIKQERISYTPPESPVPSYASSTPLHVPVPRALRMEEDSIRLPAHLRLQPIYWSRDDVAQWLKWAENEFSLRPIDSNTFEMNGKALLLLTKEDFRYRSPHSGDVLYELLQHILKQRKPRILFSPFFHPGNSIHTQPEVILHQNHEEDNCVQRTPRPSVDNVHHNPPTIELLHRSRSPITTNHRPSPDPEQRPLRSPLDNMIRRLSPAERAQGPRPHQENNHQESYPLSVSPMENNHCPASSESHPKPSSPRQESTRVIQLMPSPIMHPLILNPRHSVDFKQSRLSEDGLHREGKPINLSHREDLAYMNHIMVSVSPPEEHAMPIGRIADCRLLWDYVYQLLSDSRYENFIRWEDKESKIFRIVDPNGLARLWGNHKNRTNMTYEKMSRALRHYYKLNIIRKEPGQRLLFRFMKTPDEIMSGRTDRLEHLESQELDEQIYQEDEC
Method in brief: as §1

## CAATGG
[1]
  binding signal: 1.03 fold enrichment (6-mer frequency, TF over GST control)
[2]
  binding signal: 1.09 fold enrichment (6-mer frequency, TF over GST control)
[3]
  binding signal: 1.03 fold enrichment (6-mer frequency, TF over GST control)
[4]
  binding signal: 1.03 fold enrichment (6-mer frequency, TF over GST control)
[5]
  binding signal: 1.04 fold enrichment (6-mer frequency, TF over GST control)
[6]
  binding signal: 1.03 fold enrichment (6-mer frequency, TF over GST control)
[7]
  binding signal: 1.02 fold enrichment (6-mer frequency, TF over GST control)
[8]
  binding signal: 1.1 fold enrichment (6-mer frequency, TF over GST control)
[9]
  binding signal: 1.03 fold enrichment (6-mer frequency, TF over GST control)
[10]
  binding signal: 1.12 fold enrichment (6-mer frequency, TF over GST control)
[11]
  binding signal: 1.03 fold enrichment (6-mer frequency, TF over GST control)
[12]
  binding signal: 1.04 fold enrichment (6-mer frequency, TF over GST control)
